In PubChem BioAssay (EPA / NIEHS):
Activity calls are given as the source filed them. The calls were made as follows: active = hit-call score of the fitted dose curve at least 0.9, where 1 is the maximum; inactive = score below 0.9.

Columns and labels:
Details in all cases: mRNA level, 48 h; actives raise or lower the signal
[1] = read-out: Lipoprotein lipase (LPL), LPL (gene 4023); assay: LTEA_HepaRG_LPL: Life Technologies and Expression Analysis (LTEA) Assay for Lipoprotein lipase (LPL) using HepaRG (AID 2283515)
Method in brief: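 Read-out is LPL transcript level by qRT-PCR, normalized to three housekeeping genes and fitted bidirectionally against the DMSO control. Human HepaRG cells received chemicals for 48 h at up to 100 uM.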

[2] = read-out: MicroRNA 122 (MIR122), gene 406906; assay: LTEA_HepaRG_MIR122: Life Technologies and Expression Analysis (LTEA) Assay for MicroRNA 122 (MIR122) using HepaRG (AID 2283516); also: the transcript read is the microRNA miR-122
Method in brief: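 HepaRG, 48 h exposure, 8-pt half-log from 100 uM, 0.5% DMSO; TaqMan qRT-PCR; bidirectional fit vs DMSO.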

[3] = read-out: matrix metalloproteinase-10 (MMP10), MMP10 (gene 4319); assay: LTEA_HepaRG_MMP10: Life Technologies and Expression Analysis (LTEA) Assay for matrix metalloproteinase-10 (MMP10) using HepaRG (AID 2283517)
Method in brief: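 Gain or loss of MMP10 mRNA is fitted relative to the 0.5% DMSO vehicle. The human hepatic line HepaRG receives a 48-hour serum-free exposure, in duplicate, with a maximum concentration of 100 uM.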

MYC, MYC (gene 4609) = assay: LTEA_HepaRG_MYC: Life Technologies and Expression Analysis (LTEA) Assay for MYC using HepaRG (AID 2283518)
Method in brief: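 Differentiated HepaRG cells exposed 48 h in serum-free induction medium to 8 concentrations (top 100 uM, half-log steps; 0.5% DMSO), duplicate. MYC mRNA measured by Fluidigm qRT-PCR, normalized to ACTB, GAPDH, POLR2A; bidirectional fit versus DMSO.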

[4] = read-out: matrix metalloproteinase-3 (MMP3), MMP3 (gene 4314); assay: LTEA_HepaRG_MMP3: Life Technologies and Expression Analysis (LTEA) Assay for matrix metalloproteinase-3 (MMP3) using HepaRG (AID 2283519)
Method in brief: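 HepaRG, human; 48 h dosing, 8 conc. (max 100 uM, half-log), duplicate, 0.5% DMSO. Readout: MMP3 transcript by Fluidigm TaqMan qRT-PCR, ACTB/GAPDH/POLR2A-normalised. Gain or loss fitted vs DMSO.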

[5] = read-out: Paternally Expressed 10 (PEG10), PEG10 (gene 23089); assay: LTEA_HepaRG_PEG10: Life Technologies and Expression Analysis (LTEA) Assay for Paternally Expressed 10 (PEG10) using HepaRG (AID 2283520)
Method in brief: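 Chemicals tested on HepaRG cells for 48 h, highest concentration 100 uM. PEG10 expression assessed by qRT-PCR relative to DMSO control.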

[6] = read-out: Nuclear factor NF-kappa-B p105 subunit (Homo sapiens) (UniProt P19838); assay: LTEA_HepaRG_NFKB1: Life Technologies and Expression Analysis (LTEA) Assay for Nuclear Factor Kappa B Subunit 1 (NFKB1) using HepaRG (AID 2283521)
Method in brief: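 HepaRG, 48 h exposure; 8-pt half-log series from 100 uM in 0.5% DMSO; duplicates. Readout: NFKB1 mRNA by qRT-PCR (Fluidigm arrays), housekeeping-normalized. Gain/loss fit vs DMSO baseline.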

[7] = read-out: Protein phosphatase 2A (PPP2R4), PTPA (gene 5524); assay: LTEA_HepaRG_PPP2R4: Life Technologies and Expression Analysis (LTEA) Assay for Protein phosphatase 2A (PPP2R4) using HepaRG (AID 2283522)
Method in brief: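 Gene-expression endpoint in HepaRG hepatic cells: 48 h treatment across eight half-log concentrations up to 100 uM in 0.5% DMSO. PPP2R4 mRNA by qRT-PCR, normalized to three endogenous control genes.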

[8] = read-out: Phosphatase and tensin (PTEN), PTEN (gene 5728); assay: LTEA_HepaRG_PTEN: Life Technologies and Expression Analysis (LTEA) Assay for Phosphatase and tensin (PTEN) using HepaRG (AID 2283523)
Method in brief: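 Read-out is PTEN transcript level by multiplexed TaqMan qRT-PCR after 48 h chemical treatment of human HepaRG cultures in serum-free induction medium. Concentrations spanned 100 uM downward in half-log steps, 0.5% DMSO throughout; activity fitted in both directions against vehicle.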

[9] = read-out: solute carrier (SLC22A1), SLC22A1 (gene 6580); assay: LTEA_HepaRG_SLC22A1: Life Technologies and Expression Analysis (LTEA) Assay for solute carrier (SLC22A1) using HepaRG (AID 2283524)
Method in brief: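 HepaRG (human liver line), 48 h dosing in serum-free induction medium; 8 conc., half-log down from 100 uM, 0.5% DMSO vehicle, duplicates. Endpoint: SLC22A1 mRNA, qRT-PCR, housekeeping-normalized; gain/loss fit vs DMSO.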

[10] = read-out: Pyruvate Dehydrogenase Kinase 4 (PDK4), PDK4 (gene 5166); assay: LTEA_HepaRG_PDK4: Life Technologies and Expression Analysis (LTEA) Assay for Pyruvate Dehydrogenase Kinase 4 (PDK4) using HepaRG (AID 2283525)
Method in brief: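 In this multiplexed human HepaRG expression assay, cells are treated 48 h with test chemicals across an eight-point range starting at 100 uM. PDK4 mRNA changes, normalized to ACTB/GAPDH/POLR2A, are fitted in both directions relative to vehicle.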

[11] = read-out: NAD(P)H dehydrogenase [quinone] 1 (NQO1), NQO1 (gene 1728); assay: LTEA_HepaRG_NQO1: Life Technologies and Expression Analysis (LTEA) Assay for NAD(P)H dehydrogenase [quinone] 1 (NQO1) using HepaRG (AID 2283526)
Method in brief: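 Human HepaRG hepatic cells received chemicals for 48 h in serum-free induction medium with 0.5% DMSO, up to 100 uM. Expression was assessed by TaqMan qRT-PCR against housekeeping controls and fitted bidirectionally against DMSO.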

[12] = read-out: Nuclear factor erythroid 2-related factor 2 (Homo sapiens) (UniProt Q16236); assay: LTEA_HepaRG_NFE2L2: Life Technologies and Expression Analysis (LTEA) Assay for Nuclear factor erythroid 2-related factor 2 (NFE2L2) Transcription Factor using HepaRG (AID 2283527);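 also: TaqMan qRT-PCR transcript level normalised to ACTB GAPDH and POLR2A housekeeping genes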
Method in brief: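 Transcript level of NFE2L2 is the read-out, measured by microfluidic TaqMan qRT-PCR and normalized to three housekeeping genes. Human HepaRG cultures received test chemical for 48 h at up to 100 uM in half-log steps. Gain or loss of signal is fitted relative to 0.5% DMSO.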

[13] = read-out: succinate dehydrogenase complex iron sulfur subunit B (SDHB), SDHB (gene 6390); assay: LTEA_HepaRG_SDHB: Life Technologies and Expression Analysis (LTEA) Assay for succinate dehydrogenase complex iron sulfur subunit B (SDHB) using HepaRG (AID 2283528)
Method in brief: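 Readout is SDHB transcript level by qRT-PCR, normalised to three housekeeping genes and fitted bidirectionally against 0.5% DMSO vehicle. Human HepaRG cells were treated for 48 h at up to 100 uM.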

[14] = read-out: Signal transducer and activator of transcription 3 (Homo sapiens) (UniProt P40763); assay: LTEA_HepaRG_STAT3: Life Technologies and Expression Analysis (LTEA) Assay for Signal transducer and activator of transcription (STAT3) using HepaRG (AID 2283529)
Method in brief: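 Read-out is STAT3 mRNA level by qRT-PCR, normalized to three housekeeping genes, in human HepaRG liver cells treated for 48 h. Concentrations ran from 100 uM downward in half-log steps; curves were fitted for gain or loss relative to 0.5% DMSO.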

[15] = read-out: sulfotransferase 2A1 (SULT2A1), SULT2A1 (gene 6822); assay: LTEA_HepaRG_SULT2A1: Life Technologies and Expression Analysis (LTEA) Assay for sulfotransferase 2A1 (SULT2A1) using HepaRG (AID 2283531)
Method in brief: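 HepaRG human liver cells, 48 h exposure in serum-free induction medium to 8 half-log concentrations topping at 100 µM (0.5% DMSO), duplicate wells. SULT2A1 mRNA measured by TaqMan qRT-PCR, normalized to ACTB/GAPDH/POLR2A; bidirectional fit against DMSO.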

[16] = read-out: Transforming Growth Factor (TGFA), TGFA (gene 7039); assay: LTEA_HepaRG_TGFA: Life Technologies and Expression Analysis (LTEA) Assay for Transforming Growth Factor (TGFA) using HepaRG (AID 2283532)
Method in brief: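 HepaRG (human liver line), 48 h exposure, 8 conc. half-log down from 100 uM, 0.5% DMSO vehicle, duplicates; serum-free induction medium. TGFA mRNA by TaqMan qRT-PCR, ACTB/GAPDH/POLR2A normalization; gain/loss fit vs DMSO.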

[17] = read-out: Transforming Growth Factor (TGFB1), TGFB1 (gene 7040); assay: LTEA_HepaRG_TGFB1: Life Technologies and Expression Analysis (LTEA) Assay for Transforming Growth Factor (TGFB1) Transporter using HepaRG (AID 2283533)
Method in brief: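 Differentiated HepaRG cells exposed 48 hr in serum-free induction medium to eight half-log concentrations up to 100 uM (0.5% DMSO), duplicate; TGFB1 mRNA by TaqMan qRT-PCR normalised to ACTB, GAPDH, POLR2A; bidirectional fit against DMSO.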

[18] = read-out: Lipase C (LIPC), LIPC (gene 3990); assay: LTEA_HepaRG_LIPC: Life Technologies and Expression Analysis (LTEA) Assay for Lipase C (LIPC) using HepaRG (AID 2283514)
Method in brief: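 Read-out is LIPC transcript level by TaqMan qRT-PCR, normalized to three housekeeping genes, after 48 h chemical treatment of human HepaRG liver cells. Curves span eight concentrations topping at 100 uM; activity in either direction scored relative to 0.5% DMSO.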

[19] = read-out: solute carrier (SLCO1B1), SLCO1B1 (gene 10599); assay: LTEA_HepaRG_SLCO1B1: Life Technologies and Expression Analysis (LTEA) Assay for solute carrier (SLCO1B1) using HepaRG (AID 2283530)
Method in brief: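 Differentiated human HepaRG cells were exposed for 48 h in serum-free induction medium to eight half-log concentrations, top 100 uM, in 0.5% DMSO. SLCO1B1 mRNA was measured by qRT-PCR, normalized to ACTB, GAPDH and POLR2A, and fitted bidirectionally against DMSO.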

Measured: AC50

Signal transducer and activator of transcription 3 (Homo sapiens), sequence (P40763 whole entry, looked up): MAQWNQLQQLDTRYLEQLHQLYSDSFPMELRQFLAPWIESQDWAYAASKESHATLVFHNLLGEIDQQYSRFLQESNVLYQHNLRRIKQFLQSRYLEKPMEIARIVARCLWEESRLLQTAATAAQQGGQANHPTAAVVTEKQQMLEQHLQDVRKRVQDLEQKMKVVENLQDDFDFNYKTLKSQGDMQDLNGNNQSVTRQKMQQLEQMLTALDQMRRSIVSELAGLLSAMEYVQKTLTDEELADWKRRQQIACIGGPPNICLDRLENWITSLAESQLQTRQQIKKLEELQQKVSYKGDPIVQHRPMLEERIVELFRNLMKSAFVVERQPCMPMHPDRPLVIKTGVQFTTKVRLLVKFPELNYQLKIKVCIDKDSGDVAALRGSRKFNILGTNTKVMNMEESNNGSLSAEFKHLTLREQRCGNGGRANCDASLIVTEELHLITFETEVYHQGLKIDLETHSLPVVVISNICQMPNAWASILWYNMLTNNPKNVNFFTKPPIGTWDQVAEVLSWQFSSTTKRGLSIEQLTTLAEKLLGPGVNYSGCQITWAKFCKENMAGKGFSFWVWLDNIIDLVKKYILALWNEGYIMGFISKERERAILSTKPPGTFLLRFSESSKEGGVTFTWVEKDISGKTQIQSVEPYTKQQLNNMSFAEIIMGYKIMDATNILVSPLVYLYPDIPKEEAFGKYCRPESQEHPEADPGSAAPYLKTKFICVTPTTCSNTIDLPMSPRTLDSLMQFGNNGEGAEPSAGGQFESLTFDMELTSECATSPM
Nuclear factor NF-kappa-B p105 subunit (Homo sapiens), sequence (P19838 whole entry, looked up): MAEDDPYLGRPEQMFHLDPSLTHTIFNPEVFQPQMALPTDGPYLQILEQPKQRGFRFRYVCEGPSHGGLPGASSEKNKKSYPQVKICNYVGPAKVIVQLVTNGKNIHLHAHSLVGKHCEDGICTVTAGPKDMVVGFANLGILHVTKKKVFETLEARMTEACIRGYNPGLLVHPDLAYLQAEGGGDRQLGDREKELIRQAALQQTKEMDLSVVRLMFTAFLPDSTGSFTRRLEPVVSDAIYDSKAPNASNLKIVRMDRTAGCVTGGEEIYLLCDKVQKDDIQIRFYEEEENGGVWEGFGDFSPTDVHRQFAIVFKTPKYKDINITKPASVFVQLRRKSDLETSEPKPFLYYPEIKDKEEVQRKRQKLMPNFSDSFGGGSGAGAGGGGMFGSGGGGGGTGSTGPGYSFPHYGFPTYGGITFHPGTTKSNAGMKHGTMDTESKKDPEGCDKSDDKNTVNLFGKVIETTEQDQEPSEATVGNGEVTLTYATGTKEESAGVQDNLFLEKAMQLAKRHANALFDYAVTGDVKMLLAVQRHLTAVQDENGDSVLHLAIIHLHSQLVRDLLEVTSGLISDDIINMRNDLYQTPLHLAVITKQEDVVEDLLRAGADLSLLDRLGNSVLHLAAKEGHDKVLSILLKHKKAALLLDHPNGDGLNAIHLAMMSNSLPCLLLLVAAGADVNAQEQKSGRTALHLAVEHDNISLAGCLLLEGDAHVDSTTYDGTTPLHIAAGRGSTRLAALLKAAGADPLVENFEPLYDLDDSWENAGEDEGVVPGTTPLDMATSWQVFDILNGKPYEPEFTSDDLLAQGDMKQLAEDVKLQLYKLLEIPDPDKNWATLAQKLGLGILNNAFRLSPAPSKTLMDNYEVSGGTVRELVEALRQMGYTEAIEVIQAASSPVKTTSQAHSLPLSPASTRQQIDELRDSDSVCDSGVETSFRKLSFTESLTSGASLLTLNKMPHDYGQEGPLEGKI
Nuclear factor erythroid 2-related factor 2 (Homo sapiens), sequence (Q16236 whole entry, looked up): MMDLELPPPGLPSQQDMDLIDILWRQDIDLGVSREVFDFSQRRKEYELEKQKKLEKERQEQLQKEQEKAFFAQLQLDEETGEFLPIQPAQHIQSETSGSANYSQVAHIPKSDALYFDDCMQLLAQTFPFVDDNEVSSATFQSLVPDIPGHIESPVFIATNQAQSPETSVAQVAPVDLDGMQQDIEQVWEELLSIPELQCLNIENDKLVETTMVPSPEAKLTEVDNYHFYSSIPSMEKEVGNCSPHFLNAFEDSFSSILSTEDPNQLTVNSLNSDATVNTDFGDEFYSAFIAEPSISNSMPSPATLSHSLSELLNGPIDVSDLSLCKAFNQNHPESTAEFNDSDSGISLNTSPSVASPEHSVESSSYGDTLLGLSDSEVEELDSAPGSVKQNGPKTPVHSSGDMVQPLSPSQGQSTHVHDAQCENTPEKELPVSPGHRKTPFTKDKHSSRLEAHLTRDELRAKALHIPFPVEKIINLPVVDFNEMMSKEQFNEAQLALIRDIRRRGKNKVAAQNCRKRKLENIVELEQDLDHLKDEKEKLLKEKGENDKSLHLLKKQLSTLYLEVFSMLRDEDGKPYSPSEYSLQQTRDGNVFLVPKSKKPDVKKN

OC(CCl)CCl
inactive: [1] | [2] | [3] | MYC, MYC (gene 4609) | [4] | [5] | [6] | [7] | [8] | [9] | [10] | [11] | [12] | [13] | [14] | [15] | [16] | [17]

O=C1CN(N=Cc2ccc([N+](=O)[O-])o2)C(=O)N1
inactive: [18] | [2] | [3] | [4] | [5] | [7] | [8] | [11] | [14] | [19] | [15] | [16] | [17]
active: [1] 91.3 µM | MYC, MYC (gene 4609) 80.1 µM | [9] 32.7 µM | [10] 57.6 µM | [13] 16.1 µM

Cc1ncc([C@@H](CCCCCCc2ccc3c(n2)NCCC3)CC(=O)O)cn1
inactive: [18] | [2] | [3] | MYC, MYC (gene 4609) | [5] | [7] | [8] | [11] | [12] | [13] | [14] | [15] | [16] | [17]
active: [1] 0.382 µM | [4] 0.145 µM | [10] 0.317 µM

CCCCCCCCCCCCCCO
inactive: [18] | [1] | [3] | MYC, MYC (gene 4609) | [4] | [5] | [6] | [7] | [8] | [10] | [11] | [12] | [13] | [14] | [15] | [16] | [17]

OC(Cn1cncn1)(Cn1cncn1)c1ccc(F)cc1F
inactive: [18] | [1] | [3] | MYC, MYC (gene 4609) | [4] | [5] | [6] | [7] | [8] | [9] | [10] | [11] | [12] | [13] | [14] | [15] | [16] | [17]

CNC(C)=O
inactive: [18] | [1] | [2] | [3] | MYC, MYC (gene 4609) | [4] | [5] | [7] | [8] | [10] | [11] | [12] | [13] | [14] | [15] | [16] | [17]

O=c1[nH]cnc2c1ncn2[C@H]1CC[C@@H](CO)O1
inactive: [18] | [1] | [3] | MYC, MYC (gene 4609) | [4] | [5] | [7] | [8] | [10] | [11] | [12] | [13] | [14] | [15] | [16] | [17]

CCCCCCCC1CCC(=O)O1 (stereo not drawn)
inactive: [18] | [1] | [2] | [3] | MYC, MYC (gene 4609) | [4] | [5] | [7] | [8] | [10] | [11] | [13] | [14] | [19] | [15] | [16] | [17]
